This passage reports Potency and max response results from PubChem BioAssay (NCATS).

The structures appear in SMILES notation. “And” between values parts separate entries of the source, which are not always exact repeats. Equal entries are not always repeated. Inconclusive results are not listed. The source made the active and inactive calls. Calls come from the whole dose curve; as a rule, active = well fitted cell-killing curve with a large enough effect; inconclusive = small, poorly fitted or top-dose-only effect, or effect the other way; inactive = flat fitted curve, though single readings scatter.
% is set by controls: 0 for no effect and ±100 for the full control effect; potency is the fitted concentration of half-maximal effect.

The experiment in a line: qHTS assay for cell viability of HEK293 cells (AID 743288). Note: nearly all actives have a fitted effect of over 50% in size. The note with it: ATP luminescence (CellTiter-Glo), 18 h; max response: hits give low values. The source says: National Center for Advancing Translational Sciences [NCATS]
NIH Chemical Genomics Center [NCGC]
U.S. Environmental Protection Agency [EPA]
National Institutes of Environmental Health Sciences [NIEHS]
National Toxicology Program [NTP]
U.S. Food and Drug Administration [FDA]
The CellTiter-Glo Luminescent Cell Viability Assay (Promega, Madison, WI) is a homogeneous method to determine the number of viable cells in culture based on quantitation of the ATP present, which signals the presence of metabolically active cells. This cell viability assay was used to screen environmental chemicals in the Hek293 cell line.
Tox21 Assay Protocol Summary:
Cell viability after compound treatment was measured using a luciferase-coupled ATP quantitation assay (CellTiter-Glo viability assay, Promega, Madison, WI) in parental HEK293 cells. Total intracellular ATP content corresponds to the number of metabolically competent cells after compound treatment. The cells were dispensed at 2,000 cells/5 uL/well in 1,536-well white/solid bottom assay plates using a Flying Reagent Dispenser (Aurora Discovery, San Diego, CA). The cells were incubated a minimum of 5 h at 37 C, followed by the addition of 23 nL of compounds dissolved in DMSO, positive controls or DMSO only using a pintool work station (Kalypsys, San Diego, CA). The assay plates were incubated for 18 h at 37 C, followed by the addition of 5 uL/well of CellTiter-Glo reagent. After 30 min incubation at room temperature, the luminescence intensity of the plates was measured using a ViewLux plate reader (PerkinElmer, Shelton, CT).
A general note: qHTS replaces the single test concentration by a dilution series.
Consider `NC1=NC(S)C2N=CN=C2N1` (stereo not given), for which the Potency was 2820 nM (active).

As to `CC1(C)CC(N=C=O)CC(C)(CN=C=O)C1` (stereo not given), the max response is -4.37% (inactive) and 1.94% (inactive).

In the case of `O=C(O[C@@H]1Cc2c(O)cc(O)cc2O[C@@H]1c1cc(O)c(O)c(O)c1)c1cc(O)c(O)c(O)c1`, the max response was -1.55% (inactive). As for `CCCCC(CC)CN` (stereo not given), the max response was 2.8% (inactive) and -10% (inactive). Consider `COc1cc(/C=C/c2ccccc2)oc(=O)c1`, for which the max response was -23% (inactive). `CCC(C)c1ccccc1O` (stereo not given): the max response was 12.6% (inactive) and 1.15% (inactive) and -2.8% (inactive). Still for that read-out and setting: to `c1ccc2c(c1)[nH]c1ccccc12` belongs -7.42% (inactive) and -16.3% (inactive); to `O=[N+]([O-])c1cccc(Cl)c1Cl`, -3.06% (inactive) and -4.76% (inactive); to `CCCCCCCCCCCCCCC1CO1` (stereo not given), -3.91% (inactive) and -17.2% (inactive). As to `COC(=O)c1ccc(C=O)cc1`, the max response is -15.6% (inactive) and -6.77% (inactive). `c1ccc2c(c1)c1cccc3ccc4cccc2c4c31`: the max response is 0.963% (inactive) and -16.2% (inactive).

Take `C/C=C\c1ccc(OC)cc1`: the max response is 8.66% (inactive). As to `ClCCCl`, the max response was -0.0928% (inactive) and -7.5% (inactive) and -2.25% (inactive). Consider `c1ccc2scnc2c1`, for which the max response is 11.2% (inactive). Same read-out and setting: as for `COC(=O)CCCCC(=O)OC`, the figure is -0.912% (inactive) and -4.94% (inactive) and -1.91% (inactive). With `Cc1cccc([N+](=O)[O-])c1C`, the max response is -3.29% (inactive) and 4.27% (inactive). Take `COc1c2ccoc2cc2oc(=O)ccc12`: the max response is -2.26% (inactive). As to `O[C@@H]([C@H](O)[C@@H](O)CBr)[C@@H](O)CBr`, the max response was -10.9% (inactive). In the case of `O=C(O)c1ccccc1`, the max response was -1.04% (inactive).

On to `Cc1ccc(N)c([N+](=O)[O-])c1`, for which the max response was -10.6% (inactive) and -7.86% (inactive). `C=CCc1ccc(OC)c(OC)c1`: the max response is 3.16% (inactive) and -7.18% (inactive).

Consider `CN(C)C=O`, for which the max response is -10.8% (inactive) and 1.33% (inactive) and 0.809% (inactive).

As to `CC1(C)S[C@@H]2[C@H](NC(=O)COc3ccccc3)C(=O)N2[C@H]1C(=O)O`, the max response was -6.9% (inactive). Take `C=CCOC(=O)c1ccccc1C(=O)OCC=C`: the max response is 7.73% (inactive) and -19.3% (inactive).

Take `COCC(=O)O`: the max response is -1.06% (inactive) and 2.91% (inactive). `Nc1ccc(S(=O)(=O)O)cc1`: the max response is -3.43% (inactive) and 3.86% (inactive). The same measure, in the same setting: as for `C=CC(=C)CCC=C(C)C`, the figure is 1.18% (inactive); as for `Cc1cccc(O)c1`, -15.7% (inactive) and -2.81% (inactive); as for `O=S(=O)(O)c1ccccc1`, 8.35% (inactive).

Regarding `O=C(O)CC(C(=O)O)C(CC(=O)O)C(=O)O` (stereo not given), the max response is -0.385% (inactive) and -19.1% (inactive). As to `S=C1NC=NC2N=CNC12` (stereo not given), the Potency is 2240 nM (active). Regarding `Cc1ccccc1C`, the max response was -12.4% (inactive) and -5.18% (inactive). With `Cc1ccc([N+](=O)[O-])cc1N`, the max response was -2.6% (inactive) and -12% (inactive). Consider `C=CC(C)(CCC=C(C)C)OC(C)=O` (stereo not given), for which the max response was -14.2% (inactive). On to `CCCCCCCCCCCCCC(=O)O`, for which the max response is 2.25% (inactive) and -11.5% (inactive). For the compound `Cc1ccc([N+](=O)[O-])c(C)c1`, the max response is 0.892% (inactive) and -5.18% (inactive). The same measure, in the same setting: as for `CCCCOCCO`, the figure is 4.48% (inactive) and -11.2% (inactive) and -7.95% (inactive). Regarding `CCO`, the max response was 8.81% (inactive). For the compound `O=C(/C=C/c1ccc(O)c(O)c1)O[C@@H](C(=O)O)[C@@H](OC(=O)/C=C/c1ccc(O)c(O)c1)C(=O)O`, the max response is -0.791% (inactive). `CCCCCCCCO`: the max response is 3.94% (inactive) and -5.81% (inactive) and -6.7% (inactive).
